Assay outcomes as filed in PubChem BioAssay.
An excerpt weighted towards active compounds, which were near 3.9% of everything screened.
Wnt act = activates Wnt/beta-catenin signaling in a reporter cell assay; activator, plate reader; activation, % at 9.35 µM; hit rate 1.2% among 300,000; AID 743398; in the data active means activation above about 30%, passing the limit was not always enough; inconclusive means no clear call, values can overlap the other calls
MITF act = increases MITF-driven TRPM1 promoter luciferase signal | activation, % at 12.5 µM | SK-MEL-5 TRPM1-promoter luciferase, 24 h; % of positive control, neutral wells = 0 | hit rate 0.75% among 300,000;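 active means mean activation of at least 80% with every replicate also reaching 80%; inconclusive means mean reaches 80% but some replicate falls short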
esBAF inh = blocks esBAF chromatin remodeling in mouse ES cells; reporter increase, % at 12.5 µM; AID 602393; Bmi1-luciferase knock-in reporter, 24 h; 100% = twice the neutral-well signal; hit rate 2% among 350,000; in the data active means activation above about 40%; inconclusive means no clear call, values can overlap the other calls;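 further: a rise in the Bmi1 reporter signal indicates esBAF inhibition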
HSF1 activator = increases HSF-1 driven luciferase reporter signal. NIH3T3-HGL HSF-1 luciferase reporter, MG132, 8 h; 100% = twice DMSO control signal. activation, % at 9 µM. hit rate 1.7% among 300,000. AID 504408;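 active means mean replicate activation of at least 50% with a set share of replicates each reaching 50%; inconclusive means only one of those two conditions met; inactive means mean below 50% and too few replicates reaching it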
HSF1 inh = HSF1 inhibition; NIH3T3-HGL HSE-luciferase, MG132-induced, luminescence 8 h; hits give low values; activity change, negative = inhibition, % at 7.5 µM (by protocol); hit rate 0.77% among 300,000; AID 2098;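 active means more than half of replicate wells show activity change below -50%, luminescence cut by over half; inconclusive means some wells, but at most half, below -50%; inactive means no replicate well below -50%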;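 further: luciferase reports HSF-1 transcriptional activity via heat shock element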
Of the large screens only hits and unclear results are named; the others gave an inactive call.

CC1CCN(CCc2nc3cc(NC(=O)COc4ccc(Cl)cc4)ccc3n2C)CC1	HSF1 activator 72
CC(C)C#Cc1cnc2c(c1)C(=O)N([C@H](C)CO)C[C@H](C)[C@H](CN(C)Cc1cncnc1)O2	none (no result: Wnt act, MITF act, HSF1 activator, HSF1 inh)
Cc1ccc(S(=O)(=O)N(C)C[C@@H]2OCc3ccccc3-c3c(n(C)c4ccccc34)C(=O)N([C@@H](C)CO)C[C@H]2C)cc1	none (no result: Wnt act, MITF act, HSF1 activator, HSF1 inh)
COCC(=O)Nc1ccc2c(c1)[C@H]1C[C@H](CC(=O)NCc3ccccc3OC)O[C@@H](CO)[C@H]1O2	none (no result: Wnt act, MITF act, HSF1 activator, HSF1 inh)
Cc1nc2c(=O)n(C)c(=O)n(C)c2nc1Cl	HSF1 activator 284 (no result: esBAF inh)
O=C(Oc1cccc(/C=N/Nc2nc(Nc3ccccc3)nc(N3CCOCC3)n2)c1)c1ccco1	MITF act 103 (no result: esBAF inh)
COc1ccccc1/C=N/NC(=Nc1ccc(C)cc1)c1nc2ccccc2s1	none (no result: Wnt act, MITF act, esBAF inh)
O=C(/C=C/c1ccco1)Nc1cccnc1	Wnt act 53 (no result: esBAF inh)
C[C@H]1CN([C@@H](C)CO)C(=O)c2cc(C#CCc3ccccc3)cnc2O[C@@H]1CN(C)Cc1cccc(F)c1	none (no result: Wnt act, MITF act, HSF1 activator, HSF1 inh)
CN1c2ccc(-c3ccc(C#N)cc3)cc2[C@@H]2[C@@H](CCN2C(=O)CN2CCOCC2)[C@@H]1CO	none (no result: Wnt act, MITF act, HSF1 activator, HSF1 inh)
CC(C)CC1C(=O)N(Cc2cn(CCC3OCCCO3)nn2)CCS(=O)(=O)N1Cc1ccc(-c2ccc(Cl)nc2)cc1 (stereo unspecified)	esBAF inh 58 (no result: MITF act, HSF1 activator, HSF1 inh)
CCn1c(SCC(=O)NCc2ccc3c(c2)OCO3)nc2c(c1=O)SCC2	Wnt act 31
CN(C)CC(=O)Nc1ccc2c(c1)[C@H]1C[C@H](CC(=O)NCc3cccnc3)O[C@H](CO)[C@H]1O2	none (no result: Wnt act, MITF act, HSF1 activator, HSF1 inh)
COc1ccc2cc3cc(C(=O)N(C)C4CCCCC4)oc3nc2c1	esBAF inh 51
C[C@@H]1CN([C@H](C)CO)C(=O)c2cc(NC(=O)CCCN(C)C)ccc2O[C@@H]1CN(C)C(=O)Nc1ccc(F)cc1	none (no result: Wnt act, MITF act, HSF1 activator, HSF1 inh)
Cc1cc(C(=O)CSc2ccc(F)cc2)cc(C)c1O	esBAF inh 56
COc1cccc(-c2cc3onc(-c4ccccc4)c3c(=O)n2C)c1	Wnt act 38.3 (no result: HSF1 activator, HSF1 inh)
O=C1NC(c2ccccc2Cl)=N/C1=C/c1ccco1	Wnt act 52.7 (no result: esBAF inh)
N#C/C(=C\c1ccc(OCc2cccc(C(=O)O)c2)cc1)C(=O)NCc1ccco1	Wnt act 39 (no result: esBAF inh)
CC(C)CSc1nnc2c(n1)[nH]c1ccccc12	Wnt act 49.8, HSF1 activator 58.6 (no result: esBAF inh)
COc1ccccc1-n1cc2ccc([N+](=O)[O-])cc2n1	none (no result: esBAF inh)
CN1c2ccc(C#Cc3cccnc3)cc2[C@H]2[C@H](CCN2S(=O)(=O)c2ccc(F)cc2)[C@@H]1CO	none (no result: Wnt act, MITF act, HSF1 activator, HSF1 inh)
COc1ccc(NC(=O)c2ccco2)cc1NC(=O)c1ccco1	none (no result: Wnt act, MITF act)
O=C(OCC(=O)N1CCCCC1)c1cc2ccccc2cc1O	none (no result: Wnt act)
O=C(O)C[C@H]1C[C@H]2c3cc(NC(=O)Nc4ccccc4F)ccc3O[C@H]2[C@@H](CO)O1	none (no result: Wnt act, MITF act, HSF1 activator, HSF1 inh)
COc1ccc(COCC(O)CN2CCC(CN3C(=O)c4cccc5cccc(c45)C3=O)CC2)cc1OC (stereo unspecified)	none (no result: Wnt act, esBAF inh)
Oc1ccc(-c2csc(Nc3ccccn3)n2)c(O)c1	esBAF inh 80 (no result: MITF act)
C[C@@H]1CN([C@H](C)CO)C(=O)Cc2cc(NC(=O)CCN3CCOCC3)ccc2O[C@H]1CN(C)C(=O)Nc1ccccc1	none (no result: Wnt act, MITF act, HSF1 activator, HSF1 inh)
CN1CCN(C(=O)C[C@H]2C[C@H]3c4cc(NC(=O)c5cccnc5)ccc4O[C@H]3[C@@H](CO)O2)CC1	none (no result: Wnt act, MITF act, HSF1 activator, HSF1 inh)
C/C(=N/OC(=O)CC(C)C)c1cc(-c2ccc(Cl)cc2)no1	MITF act 86 (no result: esBAF inh)
Cc1nn(C(=O)c2ccc3c(c2)OCO3)c(N)c1-c1ccccc1	Wnt act 67
O=C(Oc1ccc(C(=S)N2CCOCC2)cc1Br)c1cc(Cl)ccc1Cl	HSF1 activator 78.4 (no result: MITF act)
COc1ccc(Cc2c(-c3cccc(Cl)c3)nc3ccc(Br)cn23)c(C)c1	esBAF inh 51.0 (no result: MITF act, HSF1 activator, HSF1 inh)
Cc1cccc(Nc2cc(C)c3c(O)cccc3n2)c1C	esBAF inh 60
Nc1ccc2nc(SCc3ccc([N+](=O)[O-])cc3)sc2c1	esBAF inh inconclusive, HSF1 activator 98
COc1cccc(N2C(=O)/C(=C\c3cccs3)NC2=S)c1	esBAF inh 43
O=C(NC1=NCCS1)c1sc2cc(F)ccc2c1Cl	none (no result: esBAF inh)
CN(C)S(=O)(=O)c1ccc(C(=O)OCCc2ccccc2)cc1	none
